69 sequences from PubChem BioAssay AID1508600 (Functional Genomics Laboratory (NCATS/FGL), 2020) can be followed below.

Among all 53,000 sequences or so, about 3,700 (7%) were called active. The sample as a whole holds a higher share of actives than the screen did. A number with no mark means an inactive call.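 The calls were made as follows: active = gene knockdowns whose robust z-score for IL-1 alpha signal is at least 2 or at most -2, so actives lie on both sides; inactive = the rest.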

A short description of this assay: Components of the Cytosolic LPS Sensing Pathway: Gene Identification via Genome-wide siRNA Screen. To be noted: RAW264.7 macrophages, IL-1a HTRF, actives lie on both sides, screened at 100 nM (by protocol), cells primed 5 h with Pam3CSK4 first. From the text:
Non-canonical inflammasome activation by cytosolic LPS is a critical component of the host response to Gram-negative bacterial infection, however we lack a comprehensive understanding of the cellular processes that control this pathway. Here we describe a genome-wide siRNA screen to identify genes regulating the mouse macrophage IL-1 alpha response to cytosolic LPS.
RAW264.7 cells were maintained in complete DMEM media, comprising DMEM with 4.5 g/L glucose, 10% FBS (Gemini Bio-Products, West Sacramento, CA), 2 mM Glutamine (Lonza) and 20 mM HEPES (Lonza), hereafter complete DMEM.
The RNAi screen was conducted in 384-well format using the Ambion Silencer Mouse Genome siRNA Library (#4391425), which consists of three unique, nonoverlapping, nonpooled siRNAs for each of 17,000 gene targets. siRNA reagents ([…]) were stamped into 384-well white flat-bottom microplates (Corning, 3570) using a Velocity11 VPrep liquid handling system (Agilent) integrated into a BioCel robotic platform (Agilent) in columns 1-22, leaving columns 23-24 empty for negative (Ambion, Negative control #1) and positive (mouse Casp4) controls, respectively. The median value of each plate's negative control column was used to normalize sample wells, and the positive control was used to assess transfection efficiency and assay performance.
Lipofectamine RNAiMAX Transfection Reagent ([…]; Invitrogen) was added in […] serum-free, antibiotic-free media to plate wells using a Thermo Scientific Matrix WellMate and Microplate Stacker. Plates were incubated for 45 min at room temperature to allow for the sufficient formation of siRNA-lipid complexes. Cells were seeded at a density of 1x10^4 cells per well in 20 microL media containing 20% (vol/vol) FBS without antibiotics. The final concentration of siRNA in each well was 100 nM. Cells were cultured for 48h at 37 degrees C in 5% CO2 before addition of […] of TLR ligand Pam3CSK4 for 5 hours. The medium was then removed, replaced with […] growth media and cell were transfected with […] of LipidA and TransIT-TKO (Mirus) for 24 hour. At the end of the LipidA treatment, […] of supernatant was transferred to a 384 Greiner Bio-one non-binding low volume plate and […] of IL-1a HTRF reagent (Cisbio, 62MIL1APEH) was added and incubated at room temperature overnight. The plates were read on an EnVision plate reader (PerkinElmer). Cell viability was measured by adding 20ul Cell Titer Glo to the original plate and running a luminescence read on the EnVision. The quantified IL-1a signal for each siRNA gene-targeted well was divided by the median of the negative control wells and multiplied by 100 to achieve a negative control normalized value for each well/siRNA. This normalized value was then used to generate a robust z-score by first taking the log of each value and then by subtracting the median and dividing by the […].
On the technique in general: TR-FRET usually uses a lanthanide donor and a delayed reading to cut background.
Take GCACAUCACAAGAAUUACUTT against Lhfpl1: the z-score is -0.0486.
For the sequence GGUUCUAAAUCAGAAGUGCTT against Tyw5, the z-score is -2.08 (active).
Under GGAAGAUGACAGUGCUGUATT against Utp25 stands -0.868.
As for GCGGUUUCGAACAAUCACGTT against Rab8a, the z-score was -2.4 (active).
In the case of GGCACUCCCUAAUGAACUCTT against Adck5, the z-score was 1.42.
Take CCGACAGCUCUAAAGGAACTT against Celf6: the z-score is 0.838.
On to GCAAGGUAUUCCAUGCUCATT against Psg27, for which the z-score was -0.616.
Turning to GGACUUCAUAUUAGCAUGUTT against Plbd2, the z-score was -1.27.
Take GGAGAGAAAAAAGUCUCUCTT against Olfr66: the z-score was 2.55 (active).
The same measure for GGAGCUAGCUGAGUUCAUGTT against Arhgap4: 1.22.
For the sequence GCCAGGGACUUGCUAUUGATT against Txlna, the z-score is -0.24.
GCGAAGCGUGCUGCUAAGATT against Ccdc59: the z-score is 0.519.
As to GGGAACAAAUUCAUUGUAUTT against Eny2, the z-score was 2.26 (active).
As to CCCUUAUUGAUUCUUCAAGTT against Ngp, the z-score is 0.342.
Under GGACAGUAAUAUGAUGAGCTT against Lzts1 stands -0.943; under GGUGGUUCACAAAUACUGUTT against Agtpbp1, 0.264; under GCUUGGACUGGAGUGAAGCTT against Map6d1, -2.4 (active).
Regarding CCAGCUUUCAUUAACUUUATT against Ppp1r10, the z-score is -0.571.
Under GGCAUUUCGUGGAUCACCGTT against Mtg2 stands -1.56; under CGUUUGCUCUAAAGCCAGGTT against Smagp, 0.886.
Take GGAGGUGGAAUCUUUCCCUTT against Aplp1: the z-score was -1.68.
Take CCCUCUCUUUGGAUACACATT against Tenm4: the z-score was -2.98 (active).
Regarding CGAUUUUACCAACCGCUGCTT against Chtf18, the z-score was 0.702.
As for GGCUUUUGUCAAACAGCAUTT against Ins1, the z-score was -2.9 (active).
GGUUAAGUCCCUAGGACAUTT against Blzf1: the z-score was 0.998.
The same measure for GGACACCUACCAAAAGUUATT against Cd9: 0.432; for GCUGUUUUAGUAGAGGUAATT against Tsfm: -0.708.
With CCACUUCCGAUGAGCCAGATT against Mrps10, the z-score is -3.31 (active).
In the case of GCACGAGACACUUUUCAUUTT against Dnajb5, the z-score is -0.0852.
GGACUGAGGAGAGCAAUAUTT against Cts6: the z-score is -1.29.
Take GCCAGCCUAAAAAAGAUACTT against Eef1g: the z-score is 0.254.
The same measure for GCUCUUACAUAGAACUUUGTT against Tpbg: -0.218; for GGAAAGAAGAUCGAUUACATT against Atp11c: 2.22 (active).
The same measure for GCGAUUAAGUCUGAAUUGUTT against Cd93: 0.425.
For GGUCUUAAUCUCAGGAUGATT against Car5a, the z-score is -0.294.
The same measure for GGUGGUCUACCAGCAUUUGTT against Pde4dip: 2.16 (active); for GGAUCUCACAGUGAAGAAGTT against Krba1: 0.392.
Under GCCGAGAUGGUCAUAAGCUTT against Rbbp5 stands 1.99; under GGGUCCAUGAACUCAAGAUTT against Rrnad1, 0.473.
On to GGGACAAUUCUGGAUUAAATT against 9330155M09Rik, for which the z-score was -0.639.
In the case of GGUCCUACAUCUCCUUCGATT against Cars, the z-score was -0.194.
Consider GGAAACUACAAAUUUGGCATT against Krtap6-2, for which the z-score was 0.195.
Under GGGCAUAGAUUAGUCUUUATT against Ing2 stands 1.01; under GGCUGUUUUUACCCUACUUTT against Vmn1r72, -0.441.
In the case of CCAGGACAAUAACUCUGAGTT against Aatk, the z-score was -1.28.
With CGAGGAGCCUGAAAUAUGGTT against Exosc2, the z-score was -2.42 (active).
As to GGGAAGCUAAUAAAAGCACTT against Rgs20, the z-score is -0.902.
Take GGAGAUCUUCAACUGCCACTT against Rps6kl1: the z-score is 0.842.
Turning to GCUCGAUUGACCUCAUUCATT against Rhbdf2, the z-score is -2.45 (active).
In the case of GCAGCAUCGCGUAGAAACATT against Gar1, the z-score is -0.566.
The same measure for GCGGAACAUCUUAGCUUAATT against Perm1: -0.111.
On to GGUCAUUGGCACCAACAAGTT against Tgfbi, for which the z-score is -0.722.
CGGGAAACUUAGGUAUGAUTT against Olfr1009: the z-score was -3.05 (active).
The same measure for GCCUAUCCGACAACUUAGUTT against Slc25a17: 0.136; for CGAUAAAAGAGAGAUGAUUTT against Rap1gds1: 0.699.
Regarding CCAAUAACUACUCAUACCCTT against Ints1, the z-score is 0.105.
As for GGACCUGAACGAUCUCGUUTT against Cyp4a12a, the z-score was 1.65.
Turning to GCUGAAGUCUCUUCAAUGCTT against Trappc6b, the z-score was -0.71.
GGAGUUUACGGCUAUUGACTT against Adap2: the z-score was -0.884.
Under GGAUGUAUGCCAAAGAAUUTT against Fmo5 stands -0.0456.
As to GGAACUGGGAGACCUAUAATT against Angptl2, the z-score is -2.01 (active).
Turning to GCCCAUUAUGAAACUGAAGTT against Nfatc3, the z-score is 1.45.
For the sequence CAGCAUGAUGAUGGAGACCTT against Sox1, the z-score was 0.708.
CCUUUGUGUCCUAACGGUGTT against Tubb2b: the z-score is -0.158.
Take GGUUGUAGGAAGAAGAGAATT against Olfr957: the z-score was -0.798.
Regarding GGAGAUACUGAAAGAGGCCTT against C1qtnf12, the z-score is -1.25.
As to CCUUAAUAAAUCUAGUGGCTT against Stmn3, the z-score was -0.567.
Turning to GGCUUUAAUGAAAUUAUGGTT against Asap2, the z-score was 1.4.
For the sequence GCAGGUCACUUUCUAGAGATT against Srsf3, the z-score is -2.25 (active).
